Assay [1] in a line: qHTS profiling of the MIPE4 collection as inhibitors of Plasmodium falciparum (3D7) proliferation (AID 743344).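 Note: scaled between DMSO vehicle wells and 0.29 µM artemisinin as full inhibition.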 The settings on record: P. falciparum 3D7 in erythrocytes, SYBR Green DNA fluorescence, 72 h; at 28.5 µM unless noted. The gist of the method:
(§1)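 Erythrocytes infected with P. falciparum (0.3% parasitemia, 2.5% hematocrit) incubated with compounds 72 h at 37 C, 5% CO2. Lysis with saponin/Triton buffer containing SYBR Green I, overnight at room temperature in the dark; DNA fluorescence (485/535 nm) normalised to 0.29 uM artemisinin and DMSO.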
For orientation: qHTS replaces the single test concentration by a dilution series.

A short description of assay [2]: qHTS profiling of the MIPE4 collection as inhibitors of Plasmodium falciparum (DD2) proliferation (AID 743345). Conditions: P. falciparum Dd2 in erythrocytes, SYBR Green DNA, 72 h; at 28.5 µM unless noted. The gist of the method:
as §1

Assay [3] in a line: qHTS profiling of the MIPE4 collection as inhibitors of Plasmodium falciparum (HB3) proliferation (AID 743347).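 Note: plate controls were DMSO vehicle wells for no effect and artemisinin wells for full effect.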 Conditions: P. falciparum HB3 in erythrocytes, SYBR Green DNA, 72 h; at 28.5 µM unless noted. The gist of the method: as §1
Assay [4] in a line: High-throughput drug toxicity screening in the BPDCN cell line Gen2.2 (AID 1224824).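 Note: cells exposed to compounds for 48 h before reading.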 Conditions: Gen2.2 BPDCN cells; at 45.8 µM (top of the series) unless noted. In short, it runs like this:
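Gen2.2, 500 cells/well, phenol red-free RPMI/10% FBS/Pen-Strep; 48 h cpd, 37 °C/5% CO2; CTG lum, 15 min RT. Norm: DMSO = 100%, bortezomib 9.2 uM final = 0%.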

Assay [5] is described as follows: High-throughput drug toxicity screening in the BPDCN cell line Cal-1 (AID 1224825). Conditions: Cal-1 BPDCN cell viability, qHTS; at 45.8 µM (top of the series) unless noted. In short, it runs like this: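 Exponentially growing Cal-1 cells, 500 per well in phenol red-free RPMI with 10% FBS, were exposed to compounds for 48 h at 37 °C, 5% CO2. Viability was read by CellTiter-Glo luminescence and normalised to DMSO (100%) and 9.2 uM bortezomib (0%).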

A short description of assay [6]: qHTS assay for measurement of the activity of small molecule inhibitors on Zika virus induced Caspase-3 activity in human iPSC derived neural progenitor cells (hNPCs) (AID 1224857; active = well fitted curve in the direction sought with a large enough effect; an effect the other way counts as inactive or inconclusive; note: % of control where 0% means no effect; nearly all actives have a fitted effect of over 65% in size). The gist of the method: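 Cells were plated at 350 per well and grown 16 to 20 hours. Compound pretreatment lasted one hour, after which ZIKV (2 FFU/cell) was added for 6 hours. Percent inhibition was normalized between uninfected and infected controls.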

Assay [7] is described as follows: qHTS assay for measurement of the activity of small molecule inhibitors on Zika virus induced Caspase-3 activity in human astrocytoma cells (AID 1224859; active = well fitted curve in the direction sought with a large enough effect; an effect the other way counts as inactive or inconclusive;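 note: plate controls were ZIKV-infected untreated cells for no effect and uninfected cells for full effect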). The gist of the method: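 Percent inhibition of virus-induced caspase-3/7 signal is calculated against uninfected and ZIKV-infected control cells. Cells are SNB-19, infected at 2 FFU/cell for 6 h after 1 h compound exposure.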

The nature of assay [8]: qHTS Screen of the MIPE 4.0 Collection Against Ewings Sarcoma (TC71) (AID 1259253; active = well fitted curve in the direction sought with a large enough effect; an effect the other way counts as inactive or inconclusive; note: nearly all actives have a fitted effect of over 40% in size; note: potency is the fitted concentration of half-maximal effect). The gist of the method: (§2)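 Measured: ATP luminescence (CellTiter-Glo) 10 min after reagent addition, following 48 h drug treatment. Relative luciferase units converted to percent activity, with no-cell wells as full and DMSO wells as zero inhibition.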
Assay [9] is described as follows: qHTS Screen of the MIPE 4.0 Collection Against Ewings Sarcoma (EW8) (AID 1259255; active = well fitted curve in the direction sought with a large enough effect; an effect the other way counts as inactive or inconclusive;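 note: 100% = DMSO-treated cells and 0% = medium-only wells without cells; nearly all actives have a fitted effect of over 35% in size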). The gist of the method: as §2
The nature of assay [10]: qHTS profiling of the MIPE4 collection as inhibitors of Plasmodium falciparum (DD2) proliferation (Rep 2) (AID 743346). Conditions: P. falciparum Dd2 in erythrocytes, SYBR Green DNA, 72 h; at 28.5 µM unless noted. The gist of the method: as §1
A short description of assay [11]: qHTS profiling for inhibitors of Plasmodium falciparum (3D7) proliferation (AID 743322).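 Note: infected erythrocytes exposed to compound for 72 h before lysis; 100% = DMSO vehicle wells and 0% = 0.29 µM artemisinin.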 The settings on record: P. falciparum 3D7 proliferation; at 28.7 µM (top of the series). In short, it runs like this: as §1
The nature of assay [12]: qHTS profiling for inhibitors of Plasmodium falciparum (DD2) proliferation (AID 743323). Conditions: lower = more inhibition; at 28.7 µM (top of the series). The gist of the method: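 SYBR Green fluorescence (ex 485, em 535 nm) of lysed cultures gives parasite DNA content; wells normalized to artemisinin (0.29 uM) and DMSO controls. Infected red cells: 0.3% parasitemia, 2.5% hematocrit, 72 h, 37 C.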

Assay [13] in a line: qHTS profiling for inhibitors of Plasmodium falciparum (HB3) proliferation (AID 743324; active = well fitted curve in the direction sought with a large enough effect; an effect the other way counts as inactive or inconclusive;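 note: 100% = DMSO vehicle wells and 0% = artemisinin-treated control wells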). The settings on record: Plasmodium falciparum HB3 blood-stage proliferation; at 28.7 µM (top of the series). In short, it runs like this:
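P. falciparum HB3 grown in erythrocytes (0.3% parasitemia, 2.5% hematocrit final) with compound for 72 h at 37 C, 5% CO2. Parasite DNA detected by SYBR Green after saponin/triton lysis overnight; normalized to 0.29 uM artemisinin and DMSO.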

Inconclusive results are not listed. Activity calls are given as the source filed them. Unless noted, the rule behind the calls is not given here.

The compound `NC[C@@H]1O[C@@H](O[C@H]2[C@@H](O)[C@H](O[C@@H]3[C@@H](O)[C@@H](N)C[C@H](N)[C@H]3O[C@H]3O[C@H](CN)[C@@H](O)[C@@H](O)[C@H]3N)O[C@H]2CO)[C@H](N)[C@@H](O)[C@@H]1O` gave a parasite growth, % of DMSO control in assay [1] of 88%. Also, the parasite growth remaining, % of DMSO control (lower = more inhibition) in assay [2] is 92.7%. This compound also came in with a growth, % of control in assay [3] of 99.6%. In addition, the cell viability, % of control (lower = more cytotoxic) in assay [4] amounted to 134%. Further, in assay [5], the viability (% of control) turned out to be 147%. Also, the Potency result in assay [6], in assay [7], in [8] and in assay [9] was “inactive” throughout.
For the compound `O=C(NCc1ccncc1)C12C[C@H]3C[C@@H](C1)CC(c1ccc(Cl)cc1)(C3)C2`, in assay [1], the parasite growth, % of DMSO control was found to be 20%. The compound also registered a parasite growth, % of control (lower = inhibition) in assay [10] of 26%. In assay [3], this compound returned a growth, % of control of 42.3%. Moreover, the cell viability, % of control (lower = more cytotoxic) in assay [4] was found to be 16.2%. The viability (% of control) in assay [5] stood at 11.3%. Also, the Potency result in assay [6] and in assay [7] was “inactive” throughout. Moreover, the Potency in [8] was 26.4 µM (active).
On to `CC=CCC=CCCC(=O)[C@H]1O[C@@H]1C(N)=O`, for which the cell viability, % of control (lower = more cytotoxic) in assay [4] turned out to be 7.55%. In addition, the viability (% of control) in assay [5] is 15.5%. Besides, the Potency result in assay [6] and in [7] was “inactive” throughout.
For the compound `C[C@H]1[C@H](NC(=O)C(=NOC(C)(C)C(=O)O)c2csc(N)n2)C(=O)N1S(=O)(=O)O`, the growth, % of control in [3] was 102%. Further, the cell viability, % of control (lower = more cytotoxic) in [4] is 120%. In [5], the viability (% of control) turned out to be 121%. Moreover, the Potency result in assay [6], in [7], in [8] and in [9] was “inactive” throughout.
Consider `CC1CCC(C(=O)N(c2cc(C#CC(C)(C)C)sc2C(=O)O)C2CCC(O)CC2)CC1` (stereo not drawn), for which the parasite growth, % of DMSO control in assay [1] was 4.72%. The compound also had a parasite growth, % of control (lower = inhibition) in [10] of 9.42%. In [3], this compound gave a growth, % of control of 3.91%. In [4], the cell viability, % of control (lower = more cytotoxic) was 50.9%. The viability (% of control) in [5] came out at 92%. Besides, the Potency result in assay [6] and in assay [7] was “inactive” each time. The Potency in [8] is 26.4 µM (active).
For the compound `NC(=O)c1ccc2nc(-c3ccc(Oc4ccc(Cl)cc4)cc3)[nH]c2c1`, the parasite growth, % of DMSO control in assay [1] came out at 48.1%. This compound also had a parasite growth remaining, % of DMSO control (lower = more inhibition) in assay [2] of 76.9%. Also, the parasite growth, % of control (lower = inhibition) in [10] was found to be 61.3%. For the same compound, in assay [4], the cell viability, % of control (lower = more cytotoxic) is 59.5%. For the same compound, in [5], the viability (% of control) worked out at 38%. For the same compound, the Potency entry in assay [6] and in assay [7] was “inactive” throughout. For the same compound, the Potency in [8] is 0.526 µM (active).
For `CN1[C@@H]2CCC[C@@H]1CC(NC(=O)c1nn(C)c3ccccc13)C2` (stereo partly drawn), the cell viability, % of control (lower = more cytotoxic) in assay [4] came out at 97.5%. The viability (% of control) in assay [5] was determined as 105%.
`CCC(=O)O[C@]1(C(=O)CO)CC[C@H]2[C@@H]3CCC4=CC(=O)CC[C@]4(C)[C@@H]3CC[C@@]21C` registered a parasite growth, % of DMSO control in [1] of 37.1%. In assay [2], this compound displayed a parasite growth remaining, % of DMSO control (lower = more inhibition) of 93.6%. For the same compound, the cell viability, % of control (lower = more cytotoxic) in [4] came to 84.6%. Besides, the viability (% of control) in assay [5] was found to be 81.8%. Further, the Potency result in assay [6], in assay [7] and in assay [9] was “inactive” each time.
Regarding `CC(C)(Cc1ccc2ccccc2c1)NC[C@@H](O)COc1cccc(Cl)c1C#N`, the parasite growth, % of DMSO control in assay [1] came out at 89.9%. Further, the parasite growth remaining, % of DMSO control (lower = more inhibition) in assay [2] worked out at 98.5%. The same compound returned a parasite growth, % of control (lower = inhibition) in assay [10] of 59.5%. The compound also gave a growth, % of control in [3] of 92%. Also, in assay [4], the cell viability, % of control (lower = more cytotoxic) came to 123%. Further, in [5], the viability (% of control) came out at 12.4%. In addition, the Potency result in [6] and in assay [7] was “inactive” each time. The Potency in [8] was 16.6 µM (active).
In turn, `CN(C)Cc1ccc(-c2nc3cccc4c3n2CCNC4=O)cc1` returned a remaining parasite growth % (stronger effect = lower value) in assay [11] of 86.1%. In assay [12], this compound displayed an activity, percent of control of 90%. The compound also displayed a remaining proliferation (% of control), lower = more inhibition in [13] of 94%. Moreover, in [1], the parasite growth, % of DMSO control turned out to be 64%. The growth, % of control in [3] came to 97%. The cell viability, % of control (lower = more cytotoxic) in assay [4] was 15.8%. For the same compound, in [5], the viability (% of control) is 4.01%. For the same compound, the Potency result in [6] and in [7] was “inactive” each time. Besides, in assay [8], the Potency is 18.7 µM (active).
Compound `Nc1ncnc2c1ncn2[C@@H]1O[C@H](CO)C[C@@H]1O` displayed a parasite growth, % of DMSO control in [1] of 43.4%. In [2], the parasite growth remaining, % of DMSO control (lower = more inhibition) amounted to 56.1%. Also, the parasite growth, % of control (lower = inhibition) in [10] came out at 57.5%. The cell viability, % of control (lower = more cytotoxic) in assay [4] is 96.4%. Moreover, the viability (% of control) in assay [5] was 39.8%. Moreover, the Potency result in assay [6], in assay [7] and in assay [9] was “inactive” in each case.
In turn, `CN[C@@H](C)C(=O)N[C@H]1CN(C(=O)CC(C)C)CC[C@H]2CC[C@@H](C(=O)NC(c3ccccc3)c3ccccc3)N2C1=O` displayed a parasite growth, % of DMSO control in assay [1] of 69.1%. In assay [2], this compound registered a parasite growth remaining, % of DMSO control (lower = more inhibition) of 55%. The parasite growth, % of control (lower = inhibition) in assay [10] amounted to 27.9%. Besides, in [4], the cell viability, % of control (lower = more cytotoxic) was 19.5%. In [5], the viability (% of control) is 9.02%. Moreover, the Potency result in assay [6], in assay [7] and in assay [9] was “inactive” in each case.

Source of the values: PubChem BioAssay (NCATS).
